Screens from PubChem.
HIF-2a block: HIF-2a reporter inhibitors, primary screen, luminescence, 786-0 RCC cells; AID 624352, 2012; 0.72% of 360,000 active; 786-0 RCC cells HIF-2a reporter, luciferase luminescence, overnight; inhibition, % at 18.8 µM;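 active means inhibition of the luminescence signal of 40% or more relative to plate controls, in a single-dose primary screen at 18.75 µM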
KKLEB cytotox: cytotoxicity in KKLEB CF airway cells, primary screen, cytotoxicity control for CF NF-kB inhibitor project, cell-based, uHTS, fluorescence assay plates; KKLEB CF airway cells viability, ATPlite luminescence, overnight; active compounds read low; cells stimulated with P. aeruginosa culture filtrate; activity change (cytotoxicity), % at 5 µM; 0.36% of 360,000 active; AID 602141, 2011;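 active means corrected activity change at or below -50% at 5 µM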
CF NFkB inh: inhibitors of PAF-induced NF-kB signaling, primary screen, cell-based, GFP fluorescence, uHTS; KKLEB NF-kB-GFP reporter, GFP fluorescence overnight; 0.86% of 360,000 active; inhibition, % at 5 µM;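 active means at least 50% inhibition at 5 µM, scaled per plate between neutral and stimulator controls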;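 further: PAF is a Pseudomonas aeruginosa culture filtrate used as stimulus; plate controls were PAF-stimulated DMSO wells for no effect and unstimulated DMSO wells for full effect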
Shn3 3UTR inh: reduction of Shn3 3'UTR firefly luciferase signal, primary screen, Schnurri-3 inhibitor project, cell-based, Clone20 osteoblasts, set 2; Clone20 osteoblast Shn3 3'UTR firefly luciferase, 24 h; inhibition, % at 12.5 µM; 0.52% of 360,000 active; AID 588674, 2011;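 active means mean inhibition of at least 75% with every replicate also reaching 75%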;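 further: 0% = median of neutral control wells and 100% = pilot-screen positive control compound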
TRPM1 prom inh: inhibitors of MITF-dependent TRPM1 promoter reporter, primary screen, cell-based, SK-MEL-5, single point, luciferase. SK-MEL-5 TRPM1 promoter luciferase, 24 h. inhibition, % at 12.5 µM. 0.83% of 330,000 active;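 active means mean inhibition across replicates of 60% or more, whatever share of single replicates reaches that level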
Peg3 prom inh-1: Peg3 promoter-driven luciferase inhibitors, primary screen, cell-based, HeLa, luciferase luminescence; HeLa PEG-Prom luciferase reporter, overnight; inhibition, % at 20 µM; 1.7% of 360,000 active;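 active means inhibition of at least 50% at 20 µM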
Peg3 prom inh-2: Peg3 promoter reporter inhibitors, retest, confirmation, cell-based, HeLa, luciferase reporter, single concentration; 84% of 1,300 active; HeLa PEG-Prom luciferase reporter, luminescence, overnight; inhibition, % at 20 µM; shares compounds with Peg3 prom inh-1;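 active means at 20 µM dose, 40% or more inhibition averaged across four replicates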
CF NFkB inh conf: inhibitors of PAF-induced NF-kB signaling, retest, confirmation, cell-based, GFP fluorescence, single concentration; KKLEB CF airway cells, overnight; 64% of 1,300 active; shares compounds with CF NFkB inh; inhibition, % at 5 µM; in the data active means inhibition above about 40%;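 further: stimulus PAF is a Pseudomonas aeruginosa filtrate and not platelet activating factor; plate controls were DMSO wells with stimulus for no effect and unstimulated DMSO wells for full effect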
Mdm2 MdmX conf: retested Mdm2-MdmX interaction blockers, confirmation, cell-based, luminescence, single concentration, set 2. 99% of 740 active. SaOS-2 split-luciferase Mdm2/MdmX complementation. inhibition, % at 8 µM. AID 504601, 2011. shares compounds with HIF-2a block;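 active means mean inhibition of the luminescence signal across two replicates at or above 26 percent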
* hit, by the source's call; ? = inconclusive; . = no result given. Hits are enriched below; roughly 2.8% of the tested compounds scored in any of these assays.

SMILES	HIF-2a block	KKLEB cytotox	CF NFkB inh	Shn3 3UTR inh	TRPM1 prom inh	Peg3 prom inh-1	Peg3 prom inh-2	CF NFkB inh conf	others
CCCCN1C(=O)/C(=C/C=C2\Oc3ccccc3N2CC)SC1=S	-17	-10	-114	13	-8	-1	.	.
CC(=O)c1ccc(-c2cnc3c(NC=O)cc(-c4ccccc4Oc4ccccc4)cn23)cc1	24	-27	58*	34	.	55*	63*	45*
CCOc1ccc(NC(=O)Cn2nnc(C(=O)NCc3ccc4c(c3)OCO4)c2N)cc1	3	-14	27	-29	11	29	.	.
Cc1ccc(C(=O)O/N=C(\N)c2ccccn2)cc1	62*	-22	9	44	67*	107*	77*	.	Mdm2 MdmX conf=49*
CN(C)S(=O)(=O)c1cccc(NC(=O)CSc2nc3c(cc2C#N)C(=O)CC(C)(C)C3)c1	-12	-20	58*	34	68*	60*	60*	35
CCOC(=O)C1CCN(c2cc(=O)n(Cc3ccc(F)cc3)c(=O)[nH]2)CC1	14	-13	17	45	-4	-1	.	.
Cc1cc(C=C2C(=O)c3ccccc3C2=O)c(C)n1-c1cccc(C(=O)O)c1	-59	-6	-6	-5	-4	-66	.	.
CC[C@H](C)[C@H]1O[C@]2(CC[C@@H]1C)C[C@@H]1C[C@@H](CC=C(C)[C@@H](O[C@H]3C[C@H](OC)[C@@H](O[C@H]4C[C@H](OC)[C@@H](O)[C@H](C)O4)[C@H](C)O3)[C@@H](C)C=CC=C3CO[C@@H]4[C@H](O)C(C)=C[C@@H](C(=O)O1)[C@]34O)O2	53*	-51*	56*	97*	58	84*	38	.
CCCN(CC(=O)Nc1ccccc1C)C(=O)CCl	39	-12	12	3	63*	64*	46*	.	Mdm2 MdmX conf=95*
COc1ccccc1CN(C)C(=O)c1cc(-c2cc(OC)c(OC)c(OC)c2)nc2ccccc12	-2	-32	74*	38	22	53*	56*	10
Cc1ccc(C(=O)Nc2nc(-c3ccccn3)cs2)s1	-233	7	-33	48	19	-109	.	.
CCN(CC)c1ccc(Nc2nc(N3CCOCC3)c3ccccc3n2)cc1	11	-8	10	79	-1	15	.	.
COc1cccc(OC)c1C(=O)Nc1cc(C)nn1-c1nc2ccccc2[nH]1	-34	-17	78*	-8	7	54*	71*	53*
CC/C(=N/N=C(/CC)c1ccc(O)cc1)c1ccc(O)cc1	0	-4	-9	8	-1	8	.	.
O=C(Nc1ccccc1)c1nc[nH]c1C(=O)NCCCCNC(=O)c1[nH]cnc1C(=O)Nc1ccccc1	4	-13	54*	11	6	60*	56*	59*
Cc1cc(C)c2sc(NNC(=O)c3ccc(S(=O)(=O)N4CCc5ccccc5C4)cc3)nc2c1	4	-12	12	96*	72*	59*	76*	.	Mdm2 MdmX conf=87*
COC(=O)C[C@H]1C=C[C@H](NC(=O)c2cccc(F)c2)[C@@H](CO)O1	-8	.	.	.	.	.	.	.
COc1ccc(C(=O)Nc2nc3ccccc3s2)c(OC)c1	92*	-88*	0	93*	84*	107*	99*	.	Mdm2 MdmX conf=97*
Cc1cccc(CN2C(=O)/C(=C\c3ccc(C(=O)NCCN4CCOCC4)cc3)Sc3ccccc32)c1	9	5	82*	0	-2	92*	92*	-16
COc1ccc(C)cc1Nc1n[n+](-c2ccccc2)c(-c2ccc(OC)c(OC)c2OC)s1	6	-6	8	32	26	3	.	.
O=C(Nc1ccc(N2CCN(C(=O)c3ccccc3)CC2)cc1)c1ccc(Br)o1	-40	6	-2	37	-5	-45	.	.
CCOC(=O)c1c(NC(C)=O)sc2c(OCC(O)CNC(C)(C)C)c(Br)ccc12 (stereo not drawn)	20	-23	-28	-21	72*	108*	99*	.	Mdm2 MdmX conf=103*
Cc1oc(-c2ccccc2Cl)nc1CSCC(=O)O	18	-7	9	-3	8	20	.	.
CC1=C(C(=O)OCc2ccc3c(c2)OCO3)C(c2ccc(Cl)cc2)NC(=O)N1 (stereo not drawn)	33	-37	93*	12	55	53*	29	.	Mdm2 MdmX conf=95*
CC1CCCCN1C(=O)c1cccc(NC2=C(Cl)C(=O)N(Cc3ccccc3)C2=O)c1 (stereo not drawn)	18	-44	57*	-9	26	52*	54*	-104
SMILES	HIF-2a block	KKLEB cytotox	CF NFkB inh	Shn3 3UTR inh	TRPM1 prom inh	Peg3 prom inh-1	Peg3 prom inh-2	CF NFkB inh conf	others
C=C1C2=C(C(=O)N1OC)[C@@H](O)[C@@](C)(O)[C@@H](CCCCC)O2	-6	-1	11	-24	.	3	.	.
CCN1C=CC(=C2C(=O)c3ccccc3C2=O)C=C1	87*	-46	-11	?	100*	97*	90*	.
COc1cccc(CN(C)C(=O)C(CCSC)NS(=O)(=O)c2ccc3c(c2)OCCO3)c1OC (stereo not drawn)	7	15	74*	21	-6	56*	62*	79*
Cc1ccc(S(=O)(=O)/N=C(\CCl)N2CCOCC2)cc1	24	-14	58*	-29	23	58*	39	70*
O=S(=O)(c1ccc(NC(=S)Nc2ccccc2)cc1)N1CCOCC1	-9	-8	2	25	4	12	.	.
O=C(CS(=O)(=O)Cc1ccccc1)NCc1ccccc1Cl	-11	-16	23	-14	0	-24	.	.
CCCCSc1ncnc2c1ncn2C1CCCCO1 (stereo not drawn)	-145	-11	12	-9	-89	-284	.	.
O=C(CCn1ccnc1)Nc1cc(Cl)ccc1O	5	1	6	-5	5	-9	.	.
Cc1ccc(Cc2c(-c3cccc(Cl)c3)nc3c4ccccc4ccn23)cc1	-40	-8	4	18	.	-19	.	.
